Screening results: PubChem, several laboratories
Most compounds without a hit are left out; they make up all but 3.1% or so of the library.
HIF-2a inh – HIF-2a reporter inhibitors, primary screen, luminescence, 786-0 RCC cells; 786-0 RCC cells HIF-2a reporter, luciferase luminescence, overnight; inhibition, % at 18.8 µM; 360,000 compounds, 0.72% hits; AID 624352, 2012;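 active = inhibition of the luminescence signal of 40% or more relative to plate controls, in a single-dose primary screen at 18.75 µM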
CF NFkB block – inhibitors of PAF-induced NF-kB signaling, primary screen, cell-based, GFP fluorescence, uHTS | inhibition, % at 5 µM | AID 588850, 2011 | 360,000 compounds, 0.86% hits | KKLEB NF-kB-GFP reporter, GFP fluorescence overnight;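 active = at least 50% inhibition at 5 µM, scaled per plate between neutral and stimulator controls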;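 also: PAF is a Pseudomonas aeruginosa culture filtrate used as stimulus; plate controls were PAF-stimulated DMSO wells for no effect and unstimulated DMSO wells for full effect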
ABHD5 PLIN5 PPI – ABHD5-PLIN5 interaction inhibitors, primary screen, cell lysate, split luciferase complementation, luminescence | Split G. princeps luciferase complementation, 4 h | inhibition, % at 4 µM | 360,000 compounds, 0.78% hits | AID 602281, 2012;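 active = inhibition above the mean inhibition across every tested compound plus 3 SD, cut at about 22% in these data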;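 also: 0% = DMSO only wells and the 100% control is not disclosed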
MITF TRPM1 inh – inhibitors of MITF-dependent TRPM1 promoter reporter, primary screen, cell-based, SK-MEL-5, single point, luciferase; inhibition, % at 12.5 µM; 330,000 compounds, 0.83% hits; SK-MEL-5 TRPM1 promoter luciferase, 24 h;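 active = mean inhibition across replicates of 60% or more, whatever share of single replicates reaches that level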
Peg3 prom inh – Peg3 promoter-driven luciferase inhibitors, primary screen, cell-based, HeLa, luciferase luminescence | 360,000 compounds, 1.7% hits | HeLa PEG-Prom luciferase reporter, overnight | inhibition, % at 20 µM;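 active = inhibition of at least 50% at 20 µM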
KKLEB cytotox – cytotoxicity in KKLEB CF airway cells, primary screen, cytotoxicity control for CF NF-kB inhibitor project, cell-based, uHTS, fluorescence assay plates. 360,000 compounds, 0.36% hits. KKLEB CF airway cells viability, ATPlite luminescence, overnight; stronger effect = lower value; cells stimulated with P. aeruginosa culture filtrate. activity change (cytotoxicity), % at 5 µM;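 active = corrected activity change at or below -50% at 5 µM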
Mdm2-MdmX confirm – retested Mdm2-MdmX interaction blockers, confirmation, cell-based, luminescence, single concentration, set 2 | shares compounds with HIF-2a inh | 740 compounds, 99% hits | inhibition, % at 8 µM | SaOS-2 split-luciferase Mdm2/MdmX complementation;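 active = mean inhibition of the luminescence signal across two replicates at or above 26 percent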
HIF-2a inh conf – HIF-2a reporter inhibitor retest, confirmation, luminescence, 786-0 RCC cells; shares compounds with HIF-2a inh; HIF-2a luciferase reporter luminescence, overnight; inhibition, % at 18.8 µM; 1,800 compounds, 56% hits;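 active = mean inhibition across four replicates of at least 40 percent at the single tested concentration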
HIF-1a counter – HIF-1a luciferase reporter signal reduction – MiaPaCa-2 cells, single concentration, counter-screen for HIF-2a inhibitor project, confirmation; shares compounds with HIF-2a inh; MiaPaCa-2 HIF-1a luciferase reporter, desferoxamine, overnight; inhibition, % at 18.8 µM; 1,800 compounds, 72% hits;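 active = mean inhibition of the reporter signal across four replicates at the single tested dose of 50% or more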
Starred values were filed as active, the others as inactive; . = not tested or not shown.

SMILES | HIF-2a inh | CF NFkB block | ABHD5 PLIN5 PPI | MITF TRPM1 inh | Peg3 prom inh | KKLEB cytotox | HIF-2a inh conf | HIF-1a counter | others
CCOc1ccc(OCC(O)CNC2CCN(Cc3ccccc3)CC2)cc1 (stereo not given) | 16 | 11 | 4 | 0 | 10 | -7 | . | .
Cc1c(C(=O)Nc2ccc(-c3nnc4n3CCCCC4)cc2)oc2c1ccc1ccccc12 | 56* | -36 | 6 | 24 | 42 | -10 | -51 | 106*
CCc1nc2ccc(C(=O)N(C)CCN(C)C)cn2c1N(C)Cc1cc2ccccc2s1 | -12 | 13 | 10 | . | 11 | -8 | . | .
COc1cccc(NC(=O)CSc2nnc3ccc(-c4ccccn4)nn23)c1 | 15 | 12 | -7 | 0 | -3 | -11 | . | .
Cc1cccc(-n2ccnc2SCC(=O)Nc2cccc(S(=O)(=O)NC3=NCCC3)c2)c1C | 14 | -11 | -5 | 2 | 6 | 20 | . | .
COc1ccccc1OCCCCN1CCCCC1 | 18 | 10 | 5 | 3 | 0 | -9 | . | .
COc1ccc(NC(=O)/C(Cl)=C(/Cl)S(=O)(=O)Cc2ccccc2)cn1 | 94* | 84* | 49* | 94* | 100* | -53* | 100* | 106*
CC(/C=C1\SC(=O)N(CCCC(=O)O)C1=O)=C\c1ccccc1 | 91* | 17 | 16 | 85* | 80* | 5 | 99* | 101*
CC(=O)Oc1ccccc1C(=O)Nc1ccccc1 | -183 | -1 | -6 | -42 | -159 | 7 | . | .
CCC(CC)C(=O)N(C)c1c(C)nc2c(OCC=C(C)C)cccn12 | 24 | -14 | 8 | . | 3 | -19 | . | .
O=C(COC(=O)c1ccc[nH]c1=O)Nc1ccc(S(=O)(=O)N2CCCC2)cc1 | 59* | 6 | -4 | 5 | 18 | -17 | 0 | 18
O=C(O)c1cc(-c2ccco2)[nH]n1 | 18 | -3 | 5 | 8 | 8 | 0 | . | .
Clc1ccc(-c2nnc3sc(-c4ccc(Br)o4)nn23)cc1 | -8 | -16 | 1 | 7 | -10 | 3 | . | .
O=C(Nc1ccc(S(=O)(=O)N2CCCC2)cc1)c1ccc([N+](=O)[O-])o1 | 77* | 83* | 8 | . | 97* | -15 | 50* | 94*
COc1ccc(C(=O)/C=C/C(=O)N(CC(=O)NC2CCCCC2)CC2CCCO2)c(O)c1 (stereo not given) | 94* | 48 | 66* | 98* | 106* | -17 | 99* | 107*
CC(C)CCN1C(=O)c2ccc(C(=O)NCc3ccccn3)cc2C1=O | 4 | 14 | 3 | 3 | -4 | -4 | . | .
Cc1ccc(NC(=O)c2cc(CC(C)C)nc3ccccc23)cc1 | 18 | -17 | -6 | 22 | 0 | -19 | . | . | Mdm2-MdmX confirm=94*
Cc1ccc(C)c(CN2C(=O)c3ccccc3S(=O)c3ccc(C(=O)N4CCN(c5ccccn5)CC4)cc32)c1 (stereo not given) | 8 | -1 | -10 | 10 | 34 | -8 | . | . | Mdm2-MdmX confirm=101*
Cc1ccc(NC(=O)CCNS(=O)(=O)c2ccc(OC(F)(F)F)cc2)c(O)c1 | 1 | -10 | -1 | -6 | -2 | -13 | . | .
Cc1ccc(C(=O)NCCc2ccncc2)cc1 | -118 | 0 | 1 | -46 | -115 | -2 | . | .
CC(=O)Nc1ccc(SCC(=O)c2cc(C)n(Cc3cccs3)c2C)cc1 | 71* | 13 | -3 | 5 | 46 | -56* | 82* | 89*
CN(C(=O)/C=C/c1ccc([N+](=O)[O-])s1)c1ccccc1 | 62* | 14 | 5 | 69* | 6 | 16 | 61* | 90*
O=C(O)c1ccccc1-c1ccccc1C(=O)NCCCO | 48* | -2 | -4 | -5 | -5 | 7 | 1 | -1
Cc1ccc(NC=C(S(=O)(=O)c2ccccc2)S(=O)(=O)c2ccccc2)c(C)c1 | -19 | 14 | 1 | 7 | -29 | -10 | . | .
COc1ccc(-c2c(C#Cc3ccsc3)c3cc(-c4ccc5c(c4)OCO5)ccc3n2C)cc1 | -26 | -64 | -2 | 11 | -6 | 5 | . | .
SMILES | HIF-2a inh | CF NFkB block | ABHD5 PLIN5 PPI | MITF TRPM1 inh | Peg3 prom inh | KKLEB cytotox | HIF-2a inh conf | HIF-1a counter | others
Cn1cc([N+](=O)[O-])c(C(=O)Nc2cc(Oc3ccccc3)cc([N+](=O)[O-])c2)n1 | 95* | 78* | 1 | 82* | 104* | -29 | 63* | 108*
C[C@@H]1CN([C@@H](C)CO)C(=O)c2cc(Br)cnc2O[C@H]1CN(C)C(=O)CCN1CCCCC1 | 4 | -32 | -1 | . | -13 | 15 | . | .
COc1cc(-c2nnc(COC(=O)c3nn(CC(C)C)c(=O)c4ccccc34)o2)cc(OC)c1OC | 5 | -25 | -4 | 1 | 8 | -4 | . | .
COc1ccc(C(=O)Nn2c(SCC(=O)N3CCC(C)CC3)nc3ccccc3c2=O)cc1 | 51* | -8 | 2 | 42 | 68* | 1 | 67* | 78*
CCC(C)NC(=O)CCc1c(C)nc2c(c(C)nn2-c2ccccc2)c1C (stereo not given) | 14 | -8 | -9 | 5 | 16 | 5 | . | .
Cc1noc(C)c1S(=O)(=O)Nc1ccccc1Oc1ccccc1 | 18 | 7 | 5 | -24 | 14 | -8 | . | .
O=C1CC(SCc2nc3ccccc3[nH]2)C(=O)N1c1cccc(Cl)c1 (stereo not given) | 2 | 7 | -6 | 9 | 0 | -16 | . | .
CCOC(=O)c1ccc(-c2ccc(N3C(c4ccsc4)=Cc4ccc(F)cc4C3c3c[nH]c4ccc(C#N)cc34)cc2)cc1F (stereo not given) | 71* | . | 0 | . | . | . | 47* | 41
Cc1cc(Cl)n2c(nc3cc(F)c(F)cc32)c1C#N | 95* | 89* | 6 | 98* | 110* | -69* | 58* | 100*
O=C(c1cc(C2CC2)nc2ccc(Br)cc12)N1N=C(C(F)F)CC1(O)C(F)F (stereo not given) | 57* | 13 | -5 | 8 | 60* | -14 | 35 | 65*
CC(SC#N)C(=O)C12CC3CC(CC(C3)C1)C2 (stereo not given) | 46* | 44 | -6 | 6 | 36 | -22 | 24 | 12
COc1ccc2cc(CNCCOCCOCCNCc3ccc4cc(OC)ccc4c3)ccc2c1 | 88* | 31 | 5 | 91* | 109* | -31 | 5 | 27
Cc1sc2ncnc(SCC(=O)N3CCCC(C(F)(F)F)C3)c2c1C (stereo not given) | 8 | -76 | 17 | 10 | 9 | 16 | . | .
Cc1ccc(Nc2nc(N)nc(CCl)n2)c(C)c1 | -95 | 83* | 0 | -14 | 41 | -72* | . | . | Mdm2-MdmX confirm=103*
